Source: PubChem BioAssay
PABP polyA inh = blocks human PABP binding to poly(A) RNA; fluorescence polarization; calls only at 35 µM; 290,000 tested, 1% active;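 further: calls also rest on retests at 20 µM and on dose response follow-up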
Target sequence (P11940 whole entry, looked up): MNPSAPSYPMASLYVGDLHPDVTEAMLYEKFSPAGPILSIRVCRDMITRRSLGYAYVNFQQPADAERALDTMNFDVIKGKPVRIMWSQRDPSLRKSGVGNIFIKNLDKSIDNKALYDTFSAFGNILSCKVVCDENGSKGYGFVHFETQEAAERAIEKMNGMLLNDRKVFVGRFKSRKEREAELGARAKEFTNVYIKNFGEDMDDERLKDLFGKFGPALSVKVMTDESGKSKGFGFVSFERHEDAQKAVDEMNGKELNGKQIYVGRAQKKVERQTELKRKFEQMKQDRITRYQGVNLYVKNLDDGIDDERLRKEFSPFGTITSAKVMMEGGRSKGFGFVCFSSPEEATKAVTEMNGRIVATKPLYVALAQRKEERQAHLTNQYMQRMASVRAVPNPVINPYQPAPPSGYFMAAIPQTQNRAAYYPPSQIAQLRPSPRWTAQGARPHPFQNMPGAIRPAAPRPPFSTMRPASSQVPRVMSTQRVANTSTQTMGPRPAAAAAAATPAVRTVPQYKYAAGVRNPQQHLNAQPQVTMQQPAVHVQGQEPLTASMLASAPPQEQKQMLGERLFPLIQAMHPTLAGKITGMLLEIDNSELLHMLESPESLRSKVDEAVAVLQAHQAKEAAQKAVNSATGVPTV
eIF4H inh = inhibitors of RNA binding by human eIF4H; eIF4H fluorescence polarization binding assay; inhibition, % at 35 µM; 290,000 tested, 0.94% active;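 further: calls also rest on retests at 20 µM and on dose response follow-up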
14-3-3 Bad PPI = disrupts binding of bovine 14-3-3 zeta to phospho-Bad peptide; 220,000 tested, 0.71% active; inhibition, % at 21.7 µM; TR-FRET 14-3-3zeta/Dy647-pBad peptide displacement, 1 h; P63103;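 active means inhibition above about 70%, limit read from the data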;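 further: 0% = full 14-3-3 plus peptide FRET controls and 100% = background without 14-3-3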
PABP1 MLLE inh = blocks PAM2 peptide binding to the PABP1 MLLE domain; inhibition, % at 20 µM; 360,000 tested, 0.36% active; AID 588489; GST-MLLE / FITC-PAM2 fluorescence polarization; P11940; in the data active means inhibition above about 35%, passing the limit was not always enough;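 further: plate controls were DMSO wells with GST-MLLE for no effect and wells lacking GST-MLLE protein for full effect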
eIF4E 4G PPI = blocks eIF4E binding to eIF4G | P63073+Q04637 | TR-FRET eIF4E-eIF4GI(517-606) binding, 2 h | inhibition, % at 21.7 µM | 220,000 tested, 0.37% active;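 active means inhibition above about 30%, limit read from the data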;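 further: 0% = full FRET control wells and 100% = background wells lacking eIF4GI fragment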
Active calls of the source: *; i = inactive; ? = inconclusive; · = no result given; + = active, no number; [ ] = another dose, or the depositor's remark. Most compounds without a hit are left out; they make up all but 1.9% or so of the library. Unless noted, how the calls were made is not given here.

SMILES	PABP polyA inh	eIF4H inh	14-3-3 Bad PPI	PABP1 MLLE inh	eIF4E 4G PPI
O=C1NC2=C(C(=O)CCC2)C(c2ccccc2[N+](=O)[O-])N1 (centres undefined)	+	107*	·	41*	·
CN(C)CCOCCOc1ccccc1-c1ccccc1	i	15	87*	1	3
CCOc1cc(CN2CCN(c3ccc(C(C)=O)cc3)CC2)ccc1OC	i	-8	89*	-4	10
CCCCn1nnnc1SCC(=O)NNC(=O)C1CCCCC1	i	-10	7	6	4
Cc1ccc(-n2c(-c3ccccc3)c[n+]3c2CCC3)cc1	i	-1	-6	0	-1
COc1ccc(OC)c(NC(=O)c2ccc(-n3cccn3)nc2)c1	+	106*	-3	-5	-3
CC1Cc2ccccc2N1C(=O)CSc1nnc(N)s1 (centres undefined)	i	-5	·	-5	·
CN(C(=O)c1ccc(NC(=O)Cc2cccc(NC(=O)C3CCN(C(=O)C4CCCC4)CC3)c2)cc1)C1CC1	·	·	·	0	·
CCn1ncc(-c2ccnc3cc(C(=O)O)nn23)c1C	i	52	70*	7	25
O=[N+]([O-])c1cccc(C(=S)N2CCN(c3ccc(F)cc3)CC2)c1	i	3	-5	76*	-5
O=S1(=O)N=C(Oc2cccc3ccccc23)c2ccccc21	i	-6	86*	13	14
COCCCNCCCCOc1c(Cl)cc(C)cc1Br	i	-2	79*	2	0
CSCCC(NC(=O)c1ccccc1)C(=O)OCC(=O)c1ccc[nH]1 (centres undefined)	i	34	-12	-5	14
CC(C)C1NC(=S)N(C2CCCCC2)C1=O (centres undefined)	i	-5	43	7	-1
O=C1c2ccccc2C(=O)N1Cc1ccc2c(c1)OCO2	i	-7	7	-5	-1
CCCCn1c(=N)n(CC(=O)c2ccc(OC)cc2)c2ccccc21	i	2	-4	·	83*
C[C@@H]1CN([C@H](C)CO)C(=O)c2cc(Br)cnc2O[C@@H]1CN(C)C(=O)Nc1ccccc1	·	·	·	5	·
O=C(CSc1nnc(-c2cccnc2)o1)Nc1ccccc1F	·	·	·	44*	·
COc1cc(OC)c2ccc(=O)oc2c1C(CC(=O)N1CCCC1)c1ccc2c(c1)OCO2 (centres undefined)	+	82*	5	6	4
COCCCNC(=O)CC1C[C@H](C(=O)N(C(C)C)C(C)C)[C@@]2(C)c3[nH]c4ccccc4c3CCN2C1=O (some centres undefined)	·	·	·	0	·
CC(/C=N\NC(=O)CN1CCN(S(=O)(=O)c2ccc(C)cc2)CC1)=C\c1ccccc1	i	-16	80*[fluorescence artefact?]	-11	33*[fluorescence artefact?]
C[C@H](CO)N1C[C@H](C)[C@@H](CN(C)Cc2ccc(Oc3ccccc3)cc2)Oc2c(NS(=O)(=O)c3cn(C)cn3)cccc2C1=O	·	·	·	8	·
Cc1ccc(/C=C2\SC(=S)N(CCC(=O)NNS(=O)(=O)c3ccccc3)C2=O)cc1	i	13	1	-22	1
CC(C)[N+](C)(C)CC(O)CN(c1ccccc1)c1ccccc1 (centres undefined)	+	-4	1	-128	9
O=C(Nc1cc(S(=O)(=O)Nc2ccc(Cl)cc2)ccc1N1CCCCC1)c1ccc(F)cc1Cl	i	8	9	43*	3
SMILES	PABP polyA inh	eIF4H inh	14-3-3 Bad PPI	PABP1 MLLE inh	eIF4E 4G PPI
CCc1ccc2nc(NC(=O)c3ccc(N4C(=O)CCC4=O)cc3)sc2c1	i	4	7	-11	-10
O=c1[nH]c(=S)[nH]c2c1CN(Cc1ccc(F)cc1)CC2	·	·	·	39*	·
CCC1Sc2ccc(S(=O)(=O)CCC(=O)Nc3ccc(OC(F)(F)F)cc3)cc2NC1=O (centres undefined)	·	·	·	0	·
CCOc1cccc(C(=O)Nc2ccc(N3CCCC3)cc2)c1	i	-10	·	-17	·
O=C(NN1C(=O)c2ccccc2C1=O)c1ccc2c(c1)C(=O)N(CC1CCCO1)C2=O (centres undefined)	i	6	-1	-11	0
CCCCC(=O)Nc1nn(CC(C)C)c2nc3ccccc3cc12	i	2	82*	15	1
Cc1ccc(C)c(NC(=O)CN(C)C(=O)CSC(C)C(=O)Nc2cc(C)on2)c1 (centres undefined)	i	5	·	-1	·
Cc1cc(C)c(NC(=O)CS(=O)CC(=O)NCCCc2ccccc2)c(C)c1 (centres undefined)	i	-9	-1	3	2
C#CCOCCOCCOCCNc1nc(N2CCN(C(=O)[C@H](CCCCN)n3cc(CCCC)nn3)CC2)nc(N2CCN(C(=O)[C@H](Cc3ccc(O)cc3)n3cc(CCO)nn3)CC2)n1	i	7	42	-29	0
Cn1c(=O)oc2cc(S(=O)(=O)NCc3ccco3)ccc21	i	2	-6	9	4
O=C(/C=C/c1ccco1)c1ccc(NC(=O)C23CC4CC(CC(C4)C2)C3)cc1	+	?	-4	-12	15
Cc1cc(-c2n[nH]c(=S)n2-c2ccccc2C)cs1	i	+	-4	-6	0
C=CCN1C(=O)C2(NNc3ccccc3O2)c2ccccc21 (centres undefined)	+	101*	-1	-94	-10
Cc1ncc([N+](=O)[O-])n1S(=O)(=O)c1cc(Cl)ccc1Cl	i	-5	·	-7	·
NC(=S)N=Nc1c(O)[nH]c2ccc(F)cc12	i	9	-8	48*	0
CCc1nc2ccc(C(=O)Nc3cccc(OCC(=O)N(C)C)c3)cn2c1N(CCC(C)C)CCN(C)C	·	·	·	2	·
CCC1=[N+](CC(=O)c2ccc(C)cc2)CCn2c(C)ccc21	i	4	0	4	5
Oc1c(N=Nc2ccc(F)cc2)ccc2ccccc12	i	50	·	-31	·
COc1ccc(Nc2c([N+](=O)[O-])ccc3c2=NC2(CCCCC2)N=3)cc1	i	-2	-22	14	6
O=C(CCC1CCCNC1)c1ccccc1 (centres undefined)	i	-1	·	·	·
COC(=O)C1=C(C)N(Cc2ccccc2)C(=NCCc2ccccn2)N[C@H]1c1cccc(F)c1	+	24*	·	-77	·
COc1ccccc1C(=O)NC(=S)N1CCCc2ccccc21	+	32	-11	17	-4
CC(=O)Nc1cccc(NC(=O)C(=O)c2cn(CC(=O)N3CCCC3)c3ccccc23)c1	·	·	·	6	·
CCn1nc([N+](=O)[O-])c2c(-c3nc4ccccc4o3)c(N)n(CCCOC)c2c1=O	+	70*	4	11	1
CCOc1ccc(NC(=O)c2cc3ccccc3cc2O)cc1	+	98*	67	15	6
O=C(O)CN1C(=O)/C(=C2\SC(=S)N(C(Cc3ccccc3)C(=O)O)C2=O)c2ccccc21 (centres undefined)	i	5	·	39*	·
CCOc1ccc2cc(C3CC(c4ccco4)=NN3S(C)(=O)=O)c(=O)[nH]c2c1 (centres undefined)	i	8	5	-41	36*
COc1ccc(C2CC(=O)C(C=NCCN3CCN(C(=S)Nc4ccccc4)CC3)=C(O)C2)cc1 (centres undefined)	i	3	-5	-99	-2
Nc1nc(Sc2ccc(C(F)(F)F)cc2[N+](=O)[O-])n[nH]1	i	4	5	-7	-5
Nc1nc(-c2ccco2)cs1	+	79*	-5	-5	7
